Screening data: PubChem, Columbia University Molecular Screening Center
IL1B cytotox: HUVEC cytotoxicity counter-screen, IL-1B stimulated. HUVEC cell count loss, Hoechst imaging. cell count reduction, % at 2 µM. 94,000 compounds, 0.41% hits;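 active means cell count reduction more than 3 SD above the screen-wide mean, cut at about 70% in these data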;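 further: normalized per plate to untreated control cells as the no-loss baseline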
NFkB transloc pot: enhances IL-1B driven NFkB nuclear translocation | HUVEC IL-1B NFkB p65 nuclear translocation imaging | activation, % at 2 µM | 94,000 compounds, 0.3% hits;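 active means activation above 40%, about the mean plus 3 SD, also judged a hit on visual image review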;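 further: percent activation is computed from the nuclear over cytoplasmic p65 intensity ratio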
TNFa cytotox: toxic to HUVEC cells under TNF alpha stimulation; HUVEC TNFalpha-stimulated, Hoechst cell count, imaging; cell count reduction, % at 2 µM; 93,000 compounds, 0.17% hits;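 active means cell count reduction exceeding the screen mean by over 5 SD, scaled to untreated wells per plate, cut at about 78% in these data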;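 further: cells counted after 24 h of TNF alpha exposure following the 1 h pretreatment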
VCAM1 TNFa inh: reduces TNF alpha induced VCAM1 expression in HUVEC | HUVEC TNFa-induced VCAM-1 immunofluorescence, high-content imaging | inhibition, % at 2 µM | AID 802 | 95,000 compounds, 0.48% hits;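 active means inhibition above the batch mean plus 3 SD, with images confirmed as a hit by eye, cut at about 37% in these data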;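 further: 0% = TNF-stimulated DMSO wells and 100% = unstimulated control wells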
NFkB transloc inh: blocks IL-1B driven NFkB nuclear translocation in HUVEC cells; inhibition, % at 2 µM; HUVEC IL-1B NFkB p65 nuclear translocation imaging; 94,000 compounds, 0.43% hits;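 active means inhibition above about 30% together with a positive call from visual inspection of the well image, limit read from the data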;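 further: nuclear over cytoplasmic p65 intensity ratio measured by imaging; 0% = IL-1B stimulated DMSO wells and 100% = unstimulated DMSO wells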
An asterisk follows results filed as active; x = no result shown. This is a sample that favours compounds with a hit; in the whole collection about 1.5% have one here.

SMILES	IL1B cytotox	NFkB transloc pot	TNFa cytotox	VCAM1 TNFa inh	NFkB transloc inh
Cc1c(C(=O)Nc2ccccc2)oc2c1C(=O)CC(C)(C)C2	37	1	10	-1	-1
CCCCCn1cnc2sc(-c3ccccc3)cc2c1=O	-12	10	-42	-28	-10
OCCSc1nnc(Nc2ccccc2)s1	12	-4	78*	29	4
O=c1ccnc(SCn2nnc3ccccc3c2=O)[nH]1	6	-5	-6	-21	5
CCOC(=O)CSc1nnc2n1C(C)(C)Cc1ccccc1-2	-52	13	-15	-20	-13
CSc1nc2sc3c(c2c(=O)n1C)CCC(C)C3 (stereo not drawn)	-30	2	-35	21	-2
O=C(/C=C/c1ccc(Cl)cc1Cl)NCCN1CCOCC1	1	0	2	-11	0
COc1ccc(CC(=O)NCc2ccccn2)cc1OC	-27	5	-36	14	-5
CCOc1ccc(NC(=O)Cn2cc(C(=O)c3ccco3)c3ccccc32)cc1	-17	11	11	7	-11
O=C(Nc1ccccc1)OCCNC(=O)c1ccccc1	-66	40*	-7	20	-40
CC(NC(=O)c1ccco1)c1cccc2ccccc12 (stereo not drawn)	78*	-98	-2	15	98*
CN(CC(=O)NCc1ccncc1)S(=O)(=O)c1ccccc1	-5	4	-14	2	-4
CN1CCCCc2c1[nH]c1ccccc1c2=O	-27	18	-47	86*	-18
C(=C\c1ccccc1)/CN1CCN(c2ncnc3c2oc2ccccc23)CC1	-28	40*	-13	-12	-40
CCOC(=O)CSc1nnc(Cc2ccccc2)n1-c1cccc(Cl)c1	-2	-7	-2	17	7
c1cc2c(cc1Nc1nc(-c3ccc4c(c3)OCO4)cs1)OCCO2	-49	12	-16	-20	-12
Cc1cc(C)n(-c2nc3ccccc3nc2Nc2ccc3[nH]c(=O)[nH]c3c2)n1	-100	7	-14	2	-7
C=CCSC1=C(C#N)C(c2ccccc2OCC)C(C#N)C(=O)N1 (stereo not drawn)	-16	16	-1	-6	-16
Cc1[nH][nH]c(=O)c1C(c1ccc(-c2ccc(Cl)c(Cl)c2)o1)c1c(C)[nH][nH]c1=O	-124	42*	-16	1	-42
Clc1ccc(OCCCCSc2ncccn2)cc1	-10	1	-11	-23	-1
O=C(NCc1ccco1)c1cc(-c2ccc(Cl)cc2)on1	17	-2	66	79*	2
CCn1c(SCc2nc3sc(C(=O)O)c(C)c3c(=O)[nH]2)nc2ccccc21	0	-11	-14	-9	11
CCCCn1nnnc1NCc1cccc(OC)c1OC	-7	114*	-13	6	-114
O=C1CC(c2cc(Br)ccc2F)c2cc3c(cc2N1)CCC3 (stereo not drawn)	30	-9	x	82*	6
O=C(c1ccco1)N1CCN(C(=O)C(Sc2ccccc2)c2ccccc2)CC1 (stereo not drawn)	-8	-7	-5	-9	7
SMILES	IL1B cytotox	NFkB transloc pot	TNFa cytotox	VCAM1 TNFa inh	NFkB transloc inh
C/C(=N\O)c1ccc(N2C(=O)C3CC=C(Cl)CC3C2=O)cc1 (stereo not drawn)	92*	-5	-28	-15	5
Cc1nn(CC#N)c(=O)n1-c1ccccc1	5	2	-2	-10	-2
CCn1c(SCC(=O)NC(C)c2ccccc2)nc2ccccc21 (stereo not drawn)	-17	-2	28	63*	2
CCOC(=O)c1[nH]c(C)c(C(=O)c2cc(F)ccc2F)c1C	4	-12	31	83*	12
CC(C)(CO)NC(=O)CCCOc1ccc(Cl)cc1Cl	-51	-1	-29	93*	1
CC(C)Cn1c(-c2ccco2)csc1=Nc1cccnc1	-8	-6	-9	16	6
CCNC(=O)CC1SC(=Nc2ccc(C)cc2)N(CC)C1=O (stereo not drawn)	-13	1	7	-5	-1
CNC(=O)CN(C)S(=O)(=O)c1ccc(F)cc1	13	44*	-30	6	-44
COc1cccc(-n2nc3c(-n4ncc(C#N)c4N)nnc(C)c3c2C)c1	15	-46	-19	5	46*
CSc1ccc(-c2nnn(Cc3ccc(Br)cc3)n2)cc1	13	58*	-14	12	-58
CCOC(=O)C1(c2ccccc2)NC(c2ccccc2C)C2C(=O)N(c3ccc4c(c3)OCO4)C(=O)C21 (stereo not drawn)	11	-5	-34	1	5
CCn1c(SCC(=O)Nc2cc3oc4ccccc4c3cc2OC)nnc1-c1cccs1	-6	41*	-31	15	-41
Cc1nc(SCc2ccc(Br)cc2)[nH]c(=O)c1C	8	0	33	67*	0
CC(=O)Nc1ccc(S(=O)(=O)N2C3CCCC2CC(NC(=O)C2CCCCC2)C3)cc1 (stereo not drawn)	4	2	-43	15	-2
CCOC(=O)c1[nH]c2ccc(F)cc2c1NC(=O)CN1CCc2cc(OC)c(OC)cc2C1	5	48*	-36	-3	-48
COc1ccc(OC)c(C2C(C(=O)Nc3cccnc3)=C(C)NC3=C2C(=O)CCC3)c1 (stereo not drawn)	-21	42*	3	17	-42
COc1ccc(N=c2oc3ccc(OC)cc3cc2-c2nc3ccccc3[nH]2)cc1	22	17	-1	50*	-17
O=C(O)Cc1ccc(NC(=O)C2CC=CCC2C(=O)O)cc1 (stereo not drawn)	3	0	57	55*	0
O=C(NCc1ccco1)C1CC(=O)N(c2ccc(F)cc2)C1 (stereo not drawn)	5	-8	-25	85*	8
O=C1c2cccc3cccc(c23)C(=O)N1c1nccs1	-23	1	51	32	-1
CC(=O)CCc1c[nH]c2c(C(=O)O)cccc12	-5	-41	6	-10	41*
COCCCNC(=O)CCc1nc(-c2ccccc2)no1	4	6	-10	9	-6
O=C(c1ccc(Cl)cc1)N1CCCOC1	-6	-1	75	100*	1
CCOC(=O)CCP(=O)(O)C(O)c1ccc(OC)cc1 (stereo not drawn)	-42	21	-12	2	-20
CC(C)CC(=O)CN1C(=O)C2(OCCO2)c2ccccc21	77*	12	-8	14	-12
CCOc1ccc(N(CC(=O)Nc2cccc(Cl)c2)S(=O)(=O)c2c(C)noc2C)cc1	-30	-9	-10	-8	9
COC(=O)CN(c1cccc(F)c1)S(C)(=O)=O	0	71*	-14	-6	-71
Nc1nnc(SCC(=O)NCc2ccc3c(c2)OCO3)s1	0	-3	-25	93*	3
Cc1nn2c(N3CCN(C(=O)c4ccco4)CC3)cc(C(C)(C)C)nc2c1-c1ccccc1	-12	-2	-45	-2	2
